Only some compounds are listed: those with a hit (about 20% of all), similar ones and a draw of the others.
Pf growth 48h: P. falciparum growth inhibition at 48 hours (one generation); P. falciparum luciferase growth in erythrocytes, 48 h; Potency, µM (highest dose often 28.7 µM), without a hit: at the top dose activity change, negative = inhibition, hits mostly inhibitors; 310,000 tested, 5.9% active; AID 504832; note: potency is the fitted concentration of half-maximal effect; % is set by controls: 0 for no effect and ±100 for the full control effect
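Cell-based growth assay: transgenic P. falciparum expressing firefly luciferase, cultured in red cells within RPMI 1640 containing 0.5% w/v Albumax, 24 mM bicarbonate and gentamycin. A drop in luciferase activity indicates inhibition.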
CHX counter: counter-screen for Shiga toxin inhibitors: cycloheximide protein synthesis inhibition. cell reporter, cycloheximide protein synthesis inhibition counterscreen. max response, %. 300,000 tested, 12% active. AID 2314; in the data active = max response mostly above about 13%, no sharp cut-off; inactive = mostly below about 14%; note: read at 38.3 µM for the half of the compounds with a filed dose; 0% is about no effect
Pf growth 96h: P. falciparum growth inhibition at 96 hour, primary screen for plastid delayed-death inhibitors. P. falciparum luciferase reporter growth, 96 h. Potency, µM (highest dose often 28.7 µM), inactives show top-dose activity change, negative = inhibition, hits mostly inhibitors. 320,000 tested, 6.9% active. AID 504834; note: potency is the fitted concentration of half-maximal effect; % is set by controls: 0 for no effect and ±100 for the full control effect
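P. falciparum expressing integrated firefly luciferase, in erythrocytes at 2% hematocrit, 0.05% parasitemia, incubated with compounds 96 h at 37 C, 5% CO2. Growth inhibition read as loss of luminescence; two-generation exposure targets delayed-death apicoplast inhibitors.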
HCMV antiviral: human cytomegalovirus inhibition | 410,000 tested, 4.5% active | activity change, negative = inhibition, % at 57.5 µM | HFF cells, HCMV-luciferase reporter, 72 h; hits give low values; in the data active = activity change below about -60%; inconclusive = no clear call, values can overlap the other calls; inactive = above about -39%; note: % is set by controls: 0 for no effect and ±100 for the full control effect
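Steps: HFFs plated, 16 h 37C; compounds added; HCMV-luciferase added to MOI 1 PFU/cell; 72 h 37C; OneGlo reagent, 5 min room temperature; luminescence read, normalized to controls.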
Shiga toxin inh: Shiga toxin inhibition | inhibition, % at 38.7 µM | 290,000 tested, 9.2% active | Vero cells, Shiga toxin protein synthesis inhibition reporter; in the data active = inhibition mostly above about 28%, no sharp cut-off; inactive = mostly below about 43%; note: 0% is about no effect
The depositor's hits bear a star; ? = inconclusive; . = no result shown. Unless noted, calls come from the whole dose curve; as a rule, active = well fitted inhibition curve with a large enough effect; inconclusive = small, poorly fitted or top-dose-only effect, or another doubt; inactive = no such curve, though single readings can be large or run the other way.

SMILES	Pf growth 48h	CHX counter	Pf growth 96h	HCMV antiviral	Shiga toxin inh
Cn1cc(C(=O)N2CCN(c3cccc(Cl)c3)CC2)c(=O)c2cc(S(=O)(=O)N3CCCC3)ccc21	.	.	.	5.2	.
Cn1cccc1CC(=O)N/N=C/c1cccc2ccccc12	?	22.1*	-13.0%	25.3	33.1*
Cc1cccc(NC(=O)N2CCc3ccccc3C2)c1C	-1.7%	29.0*	29.7%	-11.2	39.4*
NC(=S)N/N=C/c1ccc2c(c1)OCCO2	112.5%	27.9*	-6.6%	69.9	32.5
COc1ccc(CNC(=O)CN2c3ccccc3S(=O)(=O)c3ccccc32)cc1	-27.6%	1.3	4.9%	15.1	0.8
COc1ccc(/C=C/CN2CCCC(CCC(=O)NCc3ccc(F)c(F)c3)C2)cc1 (configuration not stated)	13.1µM*	9.2	2.4%	-21.4	-6.7
Cc1cccc(C)c1NC(=O)CCCSc1nnc(-c2ccc(Cl)cc2)n1-c1ccccc1	-3.8%	0.8	?	-79.5*	-11.7
Cc1ccc(S(=O)(=O)NC(=O)C2(C)CCN2C(=O)c2cccc(F)c2)cc1 (configuration not stated)	.	.	.	-19.1	.
COc1ccccc1CNC(=O)COC(=O)/C=C/c1ccc2ccccc2n1	.	.	.	-62.1*	.
Cc1ccc2nc(-c3ccc(NC(=O)COC(=O)c4ccc([N+](=O)[O-])o4)cc3)sc2c1	225.1%	53.1*	223.2%	?	90.9*
CCC(C)NC(=O)CN1c2cccc3cccc(c23)S1(=O)=O (configuration not stated)	-12.7%	-3.8	-0.6%	-32.9	14.4
O=C(CSc1ncn[nH]1)Nc1ccccc1-c1ccccc1	?	-2.6	?	29.1	23.6
CCOC(=O)C(C)Sc1ccc2nnc(CCNS(=O)(=O)c3ccccc3)n2n1 (configuration not stated)	?	8.1	?	2.1	40.6
Cc1ccc(C)c(OCC(=O)Nc2cc(C)on2)c1	58.1%	22.2*	?	11.7	45.7
CCOc1ccc(Cl)cc1C1CC(=O)Nc2cc(OC)c(OC)c(OC)c21 (configuration not stated)	.	.	.	20.5	.
CCCn1c(O)c(N=NC(=O)c2ccco2)c2ccccc21	?	7.9	?	-1.3	52.8*
CCN(CC)CCn1c2ccccc2c2nc3ccc([N+](=O)[O-])cc3cc21	?	27.1*	?	-98.3*	91.7*
Nc1cccc(-c2nc3ncccc3o2)c1	8.5%	31.0*	15.2%	62.1	55.6*
COC(=O)[C@@]1(Sc2ccc(OC)cc2)CC(=O)N(c2ccc(OC(C)C)cc2CO)[C@@H]1c1ccc(OC(C)C)c(OC)c1	.	.	.	18.5	.
COc1cccc(/C=N/NC(=O)COc2cccc3cccnc23)c1O	?	19.3	1.3%	-6.0	32.1*
COc1ccc(C2/C=C\CN(C(=O)Nc3ccccc3)CC(=O)N2Cc2ccc(F)cc2)cc1 (configuration not stated)	?	-7.0	22.4%	-11.3	-1.6
CCOC(=O)C(C)Sc1ncc(-c2ccc(Cl)cc2)cn1 (configuration not stated)	1.0%	12.6*	?	15.5	-10.6
COc1ccc(Nc2cc(C)nc3ncnn23)cc1Cl	?	-0.3	?	90.3	-7.5
CC(C)Cc1nc(N2CCC(C(N)=O)CC2)c2nnn(Cc3ccccc3)c2n1	14.7µM*	0.3	10.4µM*	-10.9	13.8
COc1ccc(-c2noc(N3CCN(c4cccc(Cl)c4)CC3)n2)cc1OC	.	.	.	-7.7	.
SMILES	Pf growth 48h	CHX counter	Pf growth 96h	HCMV antiviral	Shiga toxin inh
COc1ccc(/C=C2\Cc3ccccc3C2=O)cc1OC	6.2%	27.7*	-31.4%	?	75.0*
CCCSC1=NC2(CCN(C(=O)NC3CCCCC3)CC2)N=C1c1ccc(C)cc1	.	.	.	0.2	.
CN(C)CCNc1ncnc2c1ncn2[C@H]1CN(CCc2ccccc2)C[C@@H](CO)O1	.	.	.	3.4	.
COc1ccc(N2CC(NC(=O)c3cccs3)CC2=O)cc1OC (configuration not stated)	.	.	.	9.5	.
CC(OC(=O)C1CC(=O)N(Cc2ccccc2)C1)C(=O)Nc1cccc(C#N)c1 (configuration not stated)	0.0%	7.8	6.57µM*	44.8	-2.8
CCN(CC)CCNC(=O)c1ccc(NC(=O)c2cccc(S(=O)(=O)Nc3ccc(C)cc3)c2)cc1	0.37µM*	2.9	1.17µM*	-27.5	-5.6
O=C(CC12CC3CC(CC(C3)C1)C2)NC1CC1	.	.	.	6.8	.
O=C(OCc1ccccc1)c1cc(S(=O)(=O)N2CCCCC2)ccc1N1CCOCC1	?	.	11.7µM*	-23.1	.
CC1CCN(C(=O)CCc2nnc(-c3ccccc3)o2)CC1	16.5%	43.4*	?	32.7	97.5*
COc1ccc(C)cc1NC(=O)COC(C)=O	.	2.0	6.4%	1.0	19.6
COc1ccc(C(=O)NC(C)Cc2c[nH]c3ccccc23)cc1 (configuration not stated)	.	.	.	38.3	.
CC(=O)Nc1ccc(NC(=O)CCc2ccc(C)o2)cc1	-2.1%	2.0	-15.4%	-18.0	-5.9
COc1ccc2c(c1)CCc1c(C(=O)Nc3c(C)nn(Cc4ccc(Cl)cc4)c3C)noc1-2	.	.	.	-79.4*	.
CC(=O)Nc1ccc(NC(=O)COC(=O)CCNS(=O)(=O)c2c(Cl)cccc2Cl)cc1	3.2%	.	34.6%	-8.3	.
COc1cccc(NC(=O)CN(C)CC(=O)Nc2cccc(C(F)(F)F)c2)c1	-24.3%	2.3	-13.8%	-13.0	-6.6
COc1cccc(C(=O)N2CCCc3ccccc32)c1	-3.3%	2.3	-16.4%	10.5	23.0
COc1ccc(-c2cc3ccc(OCC(N)=O)cc3oc2=O)cc1OC	53.8%	9.0	24.5%	18.4	18.4
Cc1cc(C)cc(NC(=O)CSc2nnc(CNC(=O)c3c(F)cccc3Cl)o2)c1	.	.	.	8.4	.
CC(=O)c1ccc(OC(=O)CCc2nc3ccccc3s2)cc1	7.2%	3.0	8.6%	23.3	51.7
Cc1ccc(N/C(CSC(N)=O)=N/S(=O)(=O)c2ccccc2)cc1	26.1%	7.5	3.29µM*	-4.8	8.4
COc1ccc(CNC(=O)c2ccc(Cn3nc(C)c([N+](=O)[O-])c3C)o2)cc1	?	-1.1	36.4%	26.0	24.6
N#CC(C#N)=C(N)/C(C#N)=C/c1cc(O)c(O)c(O)c1	11.7µM*	.	9.28µM*	65.6	.
CCn1cc2nc(SCC(=O)Nc3ccccc3F)n(Cc3ccccc3)c(=O)c2n1	?	-2.4	1.7%	-18.7	-4.3
CCOC(=O)C1(Cc2ccc(OC)cc2)CCN(C(=O)CN2CCCCC2=O)CC1	26.1%	16.7*	44.4%	-10.8	25.6*
COc1ccccc1N=NC1C(=O)N(C(N)=S)N=C1C (configuration not stated)	11.3%	1.5	-24.8%	18.2	.
Cc1nc(N2CCN(c3ccccn3)CC2)c2c(C)c(C(=O)N3CCN(c4ccc(F)cc4)CC3)sc2n1	4.65µM*	1.0	0.8%	-25.6	-8.2
CS(=O)(=O)N(CC(=O)Nc1ccccc1C(=O)N1CCOCC1)c1cccc(F)c1	-0.1%	-2.6	2.62µM*	27.0	2.3
CCOC(=O)C1(Cc2ccccc2Cl)CCN(C(=O)c2cc(C)on2)CC1	-21.2%	28.0*	?	2.8	40.3*
CCCOc1ccc(C(=O)C(CN2CCCC2)c2ccccc2)cc1 (configuration not stated)	10.4µM*	5.8	?	-81.8*	-5.0

Compound activity as filed in PubChem.
